{"source": "PubChem BioAssay (NCI)", "note": "About 83,000 compounds went through this panel and 20% of them were active in at least one assay; those are over-represented in the sample as a whole.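 Testing used 96-well plates and a 48-hour single-concentration exposure. Example: -40 means 40% of the starting cells died.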 Values without a mark were called inactive. The source made the active and inactive calls. How the source made its calls: active means growth percent below 10; inactive means the rest."}
{"test_system": "SN12C renal", "test": "NCI-60 one-dose screen, 48 h (100 = growth as untreated, 0 = no growth, -100 = all killed)", "conditions": "10 µM unless noted"}
{"smiles": "COc1cc(NC(=O)c2cccc(-c3cc(=O)c4c(OC)c(OC)c(OC)cc4o3)c2)cc(OC)c1OC", "growth": "45.9%"}
{"smiles": "COc1ccc(NC(=O)c2cccc(-c3cc(=O)c4c(O)c(OC)c(OC)cc4o3)c2)cc1", "growth": "84.3%"}
{"smiles": "O=C1NN(C(=O)c2ccc(O)cc2)C(c2ccccc2)=N/C1=C\\c1cn(-c2ccccc2)nc1-c1ccccc1", "growth": "89.2%"}
{"smiles": "CO[C@H]1/C=C/O[C@@]2(C)Oc3c(C)c(O)c4c(c3C2=O)C(=O)C(/C=N/N(c2ccccc2)c2ccccc2)=C(NC(=O)/C(C)=C\\C=C\\[C@H](C)[C@H](O)[C@@H](C)[C@@H](O)[C@@H](C)[C@H](OC(C)=O)[C@@H]1C)C4=O", "growth": "-49.2% (active)"}
{"smiles": "C[C@@H]1C(=O)N(C[C@H](Cc2ccccc2)N(Cc2ccccc2)Cc2ccccc2)[C@]1(Cc1ccccc1)C(=O)OC(C)(C)C", "growth": "56.8%"}
{"smiles": "COc1cc(/C=C/C(=O)c2cccc(-n3cc(-c4ccc(Cl)cc4)[nH]c3=O)c2)cc(OC)c1OC", "growth": "56.3%"}
{"smiles": "COc1cc(-c2ccc(N=Nc3c(O)c(C(=O)Nc4ccccc4OC)cc4ccccc34)c(OC)c2)ccc1N=Nc1c(O)c(C(=O)Nc2ccccc2OC)cc2ccccc12", "growth": "98.6%"}
{"smiles": "CC/C=C/[C@@H]1C=C[C@@H]2CCC[C@H]2[C@@H]1CC[C@H](O)[C@H](C)N", "growth": "41.1%"}
{"smiles": "COc1ccc(C(=O)/C=C/c2cc3c(c(OC)c2)OCC(=O)N3)cc1", "growth": "48.7%"}
{"smiles": "Nc1nc(N)c(-c2ccc(Cl)cc2)c(/C=C/c2ccc([N+](=O)[O-])cc2)n1", "growth": "93.6%"}
{"smiles": "C=C(Cl)COC(=O)C(C)(C)O", "growth": "107%"}
{"smiles": "O=C1Nc2ccccc2SC1C1SC(=S)N(Cc2ccccc2)C1=O", "note": "(stereo not given)", "growth": "99.5%"}
{"smiles": "COc1ccc(OC)c(Nc2nc3nonc3nc2Nc2cc(OC)ccc2OC)c1", "growth": "32.3%"}
{"smiles": "COc1cc2oc(-c3cccc(C(=O)Nc4ccc(C)cc4)c3)cc(=O)c2c(OC)c1OC", "growth": "31.6%"}
{"smiles": "O=C1c2ccccc2C2(c3ccc(O)cc3)c3ccccc3Oc3cccc1c32", "note": "(stereo not given)", "growth": "37.5%"}
{"smiles": "COc1ccc(-c2cc(-c3cc(OC)ccc3OC)[nH]c(=O)c2C#N)cc1", "growth": "72%"}
{"smiles": "N[C@@H]1CCC[C@H]1NCCCCN1C(=O)c2cccc3cccc(c23)C1=O", "growth": "73.7%"}
{"smiles": "NC(=S)N/N=C/C(=O)O", "growth": "90.4%"}
{"smiles": "O=C1CSC(c2ccccc2)N1c1ccccc1", "note": "(stereo not given)", "growth": "101%"}
{"smiles": "O=C1NCC(=O)N(Cc2ccco2)[C@H]1Cc1ccccc1", "growth": "98.1%"}
{"smiles": "O=C(Nc1cccc2[nH]c(C(F)(F)F)nc12)c1cc(Cl)ccc1Cl", "growth": "28.7%"}
{"smiles": "CCNCCNc1cc(-c2ccc(C(F)(F)F)cc2)c(C#N)c2nc3cc(Cl)c(Cl)cc3n12", "growth": "-70.9% (active)"}
{"smiles": "COc1cc(NC(=O)c2cccc(-c3cc(=O)c4c(O)c(OC)c(OC)cc4o3)c2)cc(OC)c1OC", "growth": "63%"}
{"smiles": "Cc1cc(C(c2ccccc2)c2ccccc2)ccc1NS(=O)(=O)c1ccccc1", "growth": "95.3%"}
{"smiles": "COc1ccc(-c2nc3sc4c(c3c(=O)[nH]2)CCCC4)c2ccccc12", "growth": "36.2%"}
{"smiles": "COc1ccc(OC)c(Nc2nc3nonc3nc2Nc2cccc(Br)c2)c1", "growth": "12.4%"}
{"smiles": "O=C(O)CC1Sc2ccccc2NC1=O", "note": "(stereo not given)", "growth": "102%"}
{"smiles": "O=C(c1ccccc1)c1ccc(Cl)c([N+](=O)[O-])c1", "growth": "97%"}
{"smiles": "O=C1CSC(c2ccccc2O)N1c1nnc(Cn2cnnc2)o1", "note": "(stereo not given)", "growth": "79.6%"}
{"smiles": "Clc1ccc2[nH]c3c(NCCCN4CCOCC4)ncnc3c2c1", "growth": "82.5%"}
{"smiles": "CN(C)c1ccc(/C=C/c2c(F)cccc2F)cc1", "growth": "98.2%"}
{"smiles": "COC(=O)CCCNC(=O)C(=O)c1c(O)c(O)c(C(C)C)c2cc(C)c(-c3c(C)cc4c(C(C)C)c(O)c(O)c(C(=O)C(=O)NCCCC(=O)OC)c4c3O)c(O)c12", "growth": "16.6%"}
{"smiles": "CCOc1cccnc1/C=N/NC(N)=S", "growth": "53.5%"}
{"smiles": "COc1ccc(/C(C)=N/NS(=O)(=O)c2ccc(C)cc2)cc1OC", "growth": "109%"}
{"smiles": "COc1cc(NC(=O)c2cc(O)c(CC=C(C)C)c(O)c2)cc2c1O[C@]1(C)CC[C@@H](O)C(C)(C)[C@H]1C2", "growth": "65.3%"}
{"smiles": "CCCCNC(=O)NS(=O)(=O)c1ccc(N2N=C(c3ccc(C)cc3C)CC2c2ccc(N(C)C)cc2)cc1", "note": "(stereo not given)", "growth": "59.4%"}
{"smiles": "N#Cc1c(-c2ccc(C(F)(F)F)cc2)cc(N2CC(O)C2)n2c1nc1ccccc12", "growth": "72.3%"}
{"test_system": "UO-31 renal", "test": "NCI-60 one-dose screen, 48 h (100 = growth as untreated, 0 = no growth, -100 = all killed)", "conditions": "10 µM unless noted"}
{"smiles": "COc1cc(NC(=O)c2cccc(-c3cc(=O)c4c(OC)c(OC)c(OC)cc4o3)c2)cc(OC)c1OC", "growth": "20.9%"}
{"smiles": "COc1ccc(NC(=O)c2cccc(-c3cc(=O)c4c(O)c(OC)c(OC)cc4o3)c2)cc1", "growth": "93.4%"}
{"smiles": "O=C1NN(C(=O)c2ccc(O)cc2)C(c2ccccc2)=N/C1=C\\c1cn(-c2ccccc2)nc1-c1ccccc1", "growth": "78.6%"}
{"smiles": "CO[C@H]1/C=C/O[C@@]2(C)Oc3c(C)c(O)c4c(c3C2=O)C(=O)C(/C=N/N(c2ccccc2)c2ccccc2)=C(NC(=O)/C(C)=C\\C=C\\[C@H](C)[C@H](O)[C@@H](C)[C@@H](O)[C@@H](C)[C@H](OC(C)=O)[C@@H]1C)C4=O", "growth": "-19.3% (active)"}
{"smiles": "C[C@@H]1C(=O)N(C[C@H](Cc2ccccc2)N(Cc2ccccc2)Cc2ccccc2)[C@]1(Cc1ccccc1)C(=O)OC(C)(C)C", "growth": "41.2%"}
{"smiles": "COc1cc(/C=C/C(=O)c2cccc(-n3cc(-c4ccc(Cl)cc4)[nH]c3=O)c2)cc(OC)c1OC", "growth": "52.2%"}
{"smiles": "COc1cc(-c2ccc(N=Nc3c(O)c(C(=O)Nc4ccccc4OC)cc4ccccc34)c(OC)c2)ccc1N=Nc1c(O)c(C(=O)Nc2ccccc2OC)cc2ccccc12", "growth": "78.7%"}
{"smiles": "CC/C=C/[C@@H]1C=C[C@@H]2CCC[C@H]2[C@@H]1CC[C@H](O)[C@H](C)N", "growth": "-80% (active)"}
{"smiles": "COc1ccc(C(=O)/C=C/c2cc3c(c(OC)c2)OCC(=O)N3)cc1", "growth": "62.2%"}
{"smiles": "Nc1nc(N)c(-c2ccc(Cl)cc2)c(/C=C/c2ccc([N+](=O)[O-])cc2)n1", "growth": "41.7%"}
{"smiles": "C=C(Cl)COC(=O)C(C)(C)O", "growth": "92.7%"}
{"smiles": "O=C1Nc2ccccc2SC1C1SC(=S)N(Cc2ccccc2)C1=O", "note": "(stereo not given)", "growth": "73.1%"}
{"smiles": "COc1ccc(OC)c(Nc2nc3nonc3nc2Nc2cc(OC)ccc2OC)c1", "growth": "10.8%"}
{"smiles": "COc1cc2oc(-c3cccc(C(=O)Nc4ccc(C)cc4)c3)cc(=O)c2c(OC)c1OC", "growth": "44.3%"}
{"smiles": "O=C1c2ccccc2C2(c3ccc(O)cc3)c3ccccc3Oc3cccc1c32", "note": "(stereo not given)", "growth": "45.7%"}
{"smiles": "COc1ccc(-c2cc(-c3cc(OC)ccc3OC)[nH]c(=O)c2C#N)cc1", "growth": "64.4%"}
{"smiles": "N[C@@H]1CCC[C@H]1NCCCCN1C(=O)c2cccc3cccc(c23)C1=O", "growth": "56.2%"}
{"smiles": "NC(=S)N/N=C/C(=O)O", "growth": "38.8%"}
{"smiles": "O=C1CSC(c2ccccc2)N1c1ccccc1", "note": "(stereo not given)", "growth": "85.7%"}
{"smiles": "O=C1NCC(=O)N(Cc2ccco2)[C@H]1Cc1ccccc1", "growth": "99.8%"}
{"smiles": "O=C(Nc1cccc2[nH]c(C(F)(F)F)nc12)c1cc(Cl)ccc1Cl", "growth": "-3.23% (active)"}
{"smiles": "CCNCCNc1cc(-c2ccc(C(F)(F)F)cc2)c(C#N)c2nc3cc(Cl)c(Cl)cc3n12", "growth": "-92.5% (active)"}
{"smiles": "COc1cc(NC(=O)c2cccc(-c3cc(=O)c4c(O)c(OC)c(OC)cc4o3)c2)cc(OC)c1OC", "growth": "34.3%"}
{"smiles": "Cc1cc(C(c2ccccc2)c2ccccc2)ccc1NS(=O)(=O)c1ccccc1", "growth": "82.3%"}
{"smiles": "COc1ccc(-c2nc3sc4c(c3c(=O)[nH]2)CCCC4)c2ccccc12", "growth": "24.8%"}
{"smiles": "COc1ccc(OC)c(Nc2nc3nonc3nc2Nc2cccc(Br)c2)c1", "growth": "3.39% (active)"}
{"smiles": "O=C(O)CC1Sc2ccccc2NC1=O", "note": "(stereo not given)", "growth": "86.3%"}
{"smiles": "O=C(c1ccccc1)c1ccc(Cl)c([N+](=O)[O-])c1", "growth": "-87.9% (active)"}
{"smiles": "Nc1c(C(=O)Nc2ccccc2)sc2nc3c(cc12)CCCCCC3", "growth": "16.6%"}
{"smiles": "O=C1CSC(c2ccccc2O)N1c1nnc(Cn2cnnc2)o1", "note": "(stereo not given)", "growth": "46.7%"}
{"smiles": "Clc1ccc2[nH]c3c(NCCCN4CCOCC4)ncnc3c2c1", "growth": "57.2%"}
{"smiles": "CN(C)c1ccc(/C=C/c2c(F)cccc2F)cc1", "growth": "55.6%"}
{"smiles": "COC(=O)CCCNC(=O)C(=O)c1c(O)c(O)c(C(C)C)c2cc(C)c(-c3c(C)cc4c(C(C)C)c(O)c(O)c(C(=O)C(=O)NCCCC(=O)OC)c4c3O)c(O)c12", "growth": "-5.61% (active)"}
{"smiles": "CCOc1cccnc1/C=N/NC(N)=S", "growth": "9.56% (active)"}
{"smiles": "COc1ccc(/C(C)=N/NS(=O)(=O)c2ccc(C)cc2)cc1OC", "growth": "103%"}
{"smiles": "COc1cc(NC(=O)c2cc(O)c(CC=C(C)C)c(O)c2)cc2c1O[C@]1(C)CC[C@@H](O)C(C)(C)[C@H]1C2", "growth": "-11.9% (active)"}
{"smiles": "CCCCNC(=O)NS(=O)(=O)c1ccc(N2N=C(c3ccc(C)cc3C)CC2c2ccc(N(C)C)cc2)cc1", "note": "(stereo not given)", "growth": "51.4%"}
{"smiles": "N#Cc1c(-c2ccc(C(F)(F)F)cc2)cc(N2CC(O)C2)n2c1nc1ccccc12", "growth": "54.5%"}
